Measurements reported in ChEMBL document CHEMBL1961873, “Compounds: GSK PKIS; Assays: Nanosyn kinase panel” (2012).

Legend:
[1] = molecular target: T1, Aurora kinase A (Homo sapiens) (UniProt O14965); conditions: at 1 µM;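 also: values are mean percent inhibition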
T1 sequence (whole entry): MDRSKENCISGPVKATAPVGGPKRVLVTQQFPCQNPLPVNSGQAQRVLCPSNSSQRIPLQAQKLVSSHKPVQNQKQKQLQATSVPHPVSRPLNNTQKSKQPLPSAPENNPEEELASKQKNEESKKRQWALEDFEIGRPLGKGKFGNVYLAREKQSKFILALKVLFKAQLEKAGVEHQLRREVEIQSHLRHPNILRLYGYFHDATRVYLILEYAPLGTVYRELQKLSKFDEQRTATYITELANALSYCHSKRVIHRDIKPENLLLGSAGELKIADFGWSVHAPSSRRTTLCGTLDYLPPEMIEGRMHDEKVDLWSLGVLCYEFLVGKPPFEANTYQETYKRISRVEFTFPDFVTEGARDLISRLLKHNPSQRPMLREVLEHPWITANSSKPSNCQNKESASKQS

[2] = molecular target: Aurora kinase B (Homo sapiens) (UniProt Q96GD4); conditions: at 0.1 µM
Chain of Aurora kinase B (Homo sapiens) (Q96GD4 whole entry): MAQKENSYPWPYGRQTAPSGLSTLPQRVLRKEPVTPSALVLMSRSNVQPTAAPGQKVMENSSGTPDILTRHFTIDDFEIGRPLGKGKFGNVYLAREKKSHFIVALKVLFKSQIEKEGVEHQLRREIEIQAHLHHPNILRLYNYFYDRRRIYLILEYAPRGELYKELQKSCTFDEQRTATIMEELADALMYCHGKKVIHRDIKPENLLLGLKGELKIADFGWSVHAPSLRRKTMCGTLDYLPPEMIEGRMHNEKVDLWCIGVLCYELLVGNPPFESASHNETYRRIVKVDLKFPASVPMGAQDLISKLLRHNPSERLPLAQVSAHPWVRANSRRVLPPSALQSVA

[3] = molecular target: Aurora kinase B (Homo sapiens) (UniProt Q96GD4); conditions: at 1 µM
[4] = molecular target: T2, Aurora kinase C (Homo sapiens) (UniProt Q9UQB9); conditions: at 0.1 µM
T2 sequence (whole entry): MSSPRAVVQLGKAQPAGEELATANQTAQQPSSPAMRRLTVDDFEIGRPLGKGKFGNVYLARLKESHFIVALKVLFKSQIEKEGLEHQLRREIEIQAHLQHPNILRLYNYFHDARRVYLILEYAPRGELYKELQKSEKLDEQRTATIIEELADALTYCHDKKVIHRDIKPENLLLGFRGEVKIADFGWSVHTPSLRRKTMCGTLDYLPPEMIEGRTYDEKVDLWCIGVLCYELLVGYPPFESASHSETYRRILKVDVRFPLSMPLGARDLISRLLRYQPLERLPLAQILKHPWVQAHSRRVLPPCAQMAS

[5] = molecular target: T2, Aurora kinase C (Homo sapiens); conditions: at 1 µM
[6] = molecular target: Serine/threonine-protein kinase 10 (Homo sapiens) (UniProt O94804); conditions: at 0.1 µM
Chain of Serine/threonine-protein kinase 10 (Homo sapiens) (O94804 whole entry, looked up): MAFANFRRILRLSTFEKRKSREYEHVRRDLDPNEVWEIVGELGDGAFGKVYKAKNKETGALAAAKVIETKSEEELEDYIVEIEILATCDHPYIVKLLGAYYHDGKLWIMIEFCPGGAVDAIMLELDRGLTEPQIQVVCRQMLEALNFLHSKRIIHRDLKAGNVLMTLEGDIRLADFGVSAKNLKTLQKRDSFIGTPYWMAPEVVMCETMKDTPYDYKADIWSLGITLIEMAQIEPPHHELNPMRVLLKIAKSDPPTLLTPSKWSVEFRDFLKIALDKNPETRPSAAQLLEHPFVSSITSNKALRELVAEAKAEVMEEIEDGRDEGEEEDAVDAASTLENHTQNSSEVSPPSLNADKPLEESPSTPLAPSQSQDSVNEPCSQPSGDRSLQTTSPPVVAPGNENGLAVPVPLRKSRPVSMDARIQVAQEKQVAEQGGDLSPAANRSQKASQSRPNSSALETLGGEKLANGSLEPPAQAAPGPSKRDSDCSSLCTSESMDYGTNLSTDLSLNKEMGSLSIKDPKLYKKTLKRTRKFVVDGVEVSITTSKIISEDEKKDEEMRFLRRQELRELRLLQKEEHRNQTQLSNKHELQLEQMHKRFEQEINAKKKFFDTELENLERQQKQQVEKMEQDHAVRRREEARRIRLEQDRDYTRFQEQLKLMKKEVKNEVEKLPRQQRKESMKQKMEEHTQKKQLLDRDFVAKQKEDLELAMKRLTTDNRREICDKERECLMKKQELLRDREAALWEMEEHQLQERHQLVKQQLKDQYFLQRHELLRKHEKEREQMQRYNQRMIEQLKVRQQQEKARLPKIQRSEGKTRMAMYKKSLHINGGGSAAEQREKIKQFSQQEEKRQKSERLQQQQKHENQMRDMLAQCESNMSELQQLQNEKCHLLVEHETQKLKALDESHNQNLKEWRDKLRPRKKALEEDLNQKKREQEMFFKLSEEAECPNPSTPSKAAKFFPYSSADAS

[7] = molecular target: Serine/threonine-protein kinase 10 (Homo sapiens) (UniProt O94804); conditions: at 1 µM
[8] = molecular target: T3, Mitogen-activated protein kinase kinase kinase kinase 2 (Homo sapiens) (UniProt Q12851); conditions: at 0.1 µM
T3 sequence (whole entry): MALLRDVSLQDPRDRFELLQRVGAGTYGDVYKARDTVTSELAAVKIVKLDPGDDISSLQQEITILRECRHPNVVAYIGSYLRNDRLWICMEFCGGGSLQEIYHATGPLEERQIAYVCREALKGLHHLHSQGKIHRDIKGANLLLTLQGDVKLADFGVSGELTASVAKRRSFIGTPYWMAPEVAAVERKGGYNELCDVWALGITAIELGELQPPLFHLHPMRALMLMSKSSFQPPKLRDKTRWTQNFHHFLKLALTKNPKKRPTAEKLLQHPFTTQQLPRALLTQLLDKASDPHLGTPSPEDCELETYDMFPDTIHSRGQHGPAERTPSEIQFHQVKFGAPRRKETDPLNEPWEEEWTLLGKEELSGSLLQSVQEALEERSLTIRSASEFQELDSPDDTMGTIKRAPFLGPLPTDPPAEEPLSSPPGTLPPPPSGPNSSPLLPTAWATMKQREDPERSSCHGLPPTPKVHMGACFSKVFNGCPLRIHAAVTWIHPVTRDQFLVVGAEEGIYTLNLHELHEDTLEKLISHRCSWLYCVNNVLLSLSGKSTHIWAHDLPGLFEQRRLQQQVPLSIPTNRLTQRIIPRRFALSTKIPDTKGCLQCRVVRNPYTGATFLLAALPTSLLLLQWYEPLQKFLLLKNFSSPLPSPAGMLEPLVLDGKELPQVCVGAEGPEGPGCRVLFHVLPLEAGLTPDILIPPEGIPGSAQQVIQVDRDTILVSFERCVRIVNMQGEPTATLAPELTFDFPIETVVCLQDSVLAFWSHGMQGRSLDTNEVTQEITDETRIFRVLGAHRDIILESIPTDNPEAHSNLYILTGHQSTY

[9] = molecular target: T3, Mitogen-activated protein kinase kinase kinase kinase 2 (Homo sapiens); conditions: at 1 µM
[10] = molecular target: Mitogen-activated protein kinase kinase kinase kinase 4 (Homo sapiens) (UniProt O95819); conditions: at 0.1 µM
Chain of Mitogen-activated protein kinase kinase kinase kinase 4 (Homo sapiens) (O95819 2-1239 limits assumed): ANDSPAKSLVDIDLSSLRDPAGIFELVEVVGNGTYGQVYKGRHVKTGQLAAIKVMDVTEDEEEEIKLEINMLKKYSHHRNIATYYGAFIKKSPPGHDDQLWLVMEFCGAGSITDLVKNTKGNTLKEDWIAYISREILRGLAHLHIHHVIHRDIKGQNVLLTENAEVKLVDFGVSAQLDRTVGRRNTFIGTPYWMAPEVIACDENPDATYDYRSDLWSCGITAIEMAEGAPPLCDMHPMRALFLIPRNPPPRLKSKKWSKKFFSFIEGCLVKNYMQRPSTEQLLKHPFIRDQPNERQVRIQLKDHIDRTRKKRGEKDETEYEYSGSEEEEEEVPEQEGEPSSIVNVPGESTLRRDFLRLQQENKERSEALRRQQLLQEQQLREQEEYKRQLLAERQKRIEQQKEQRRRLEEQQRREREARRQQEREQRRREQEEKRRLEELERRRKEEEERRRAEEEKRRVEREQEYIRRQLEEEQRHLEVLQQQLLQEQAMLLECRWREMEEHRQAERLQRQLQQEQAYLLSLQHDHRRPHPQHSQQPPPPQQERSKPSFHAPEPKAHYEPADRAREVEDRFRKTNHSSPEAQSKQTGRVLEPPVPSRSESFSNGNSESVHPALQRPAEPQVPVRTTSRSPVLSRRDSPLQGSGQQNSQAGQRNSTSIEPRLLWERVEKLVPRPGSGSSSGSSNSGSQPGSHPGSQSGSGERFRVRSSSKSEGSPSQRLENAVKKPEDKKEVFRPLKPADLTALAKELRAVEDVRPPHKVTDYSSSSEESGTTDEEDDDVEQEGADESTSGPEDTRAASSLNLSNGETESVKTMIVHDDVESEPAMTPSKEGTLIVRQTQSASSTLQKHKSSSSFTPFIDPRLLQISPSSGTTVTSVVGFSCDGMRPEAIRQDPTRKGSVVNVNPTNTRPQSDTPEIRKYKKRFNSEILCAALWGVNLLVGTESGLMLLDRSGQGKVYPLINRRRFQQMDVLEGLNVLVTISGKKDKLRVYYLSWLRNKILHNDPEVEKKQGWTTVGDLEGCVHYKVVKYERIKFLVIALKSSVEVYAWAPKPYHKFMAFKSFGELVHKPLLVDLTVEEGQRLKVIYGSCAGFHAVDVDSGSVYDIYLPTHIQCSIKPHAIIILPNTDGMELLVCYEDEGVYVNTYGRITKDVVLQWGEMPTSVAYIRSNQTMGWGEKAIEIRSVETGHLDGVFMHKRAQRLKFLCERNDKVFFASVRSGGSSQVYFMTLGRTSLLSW

[11] = molecular target: Mitogen-activated protein kinase kinase kinase kinase 4 (Homo sapiens) (UniProt O95819); conditions: at 1 µM
[12] = molecular target: Dual specificity mitogen-activated protein kinase kinase 1 (Homo sapiens) (UniProt Q02750); conditions: at 0.1 µM
Chain of Dual specificity mitogen-activated protein kinase kinase 1 (Homo sapiens) (Q02750 whole entry): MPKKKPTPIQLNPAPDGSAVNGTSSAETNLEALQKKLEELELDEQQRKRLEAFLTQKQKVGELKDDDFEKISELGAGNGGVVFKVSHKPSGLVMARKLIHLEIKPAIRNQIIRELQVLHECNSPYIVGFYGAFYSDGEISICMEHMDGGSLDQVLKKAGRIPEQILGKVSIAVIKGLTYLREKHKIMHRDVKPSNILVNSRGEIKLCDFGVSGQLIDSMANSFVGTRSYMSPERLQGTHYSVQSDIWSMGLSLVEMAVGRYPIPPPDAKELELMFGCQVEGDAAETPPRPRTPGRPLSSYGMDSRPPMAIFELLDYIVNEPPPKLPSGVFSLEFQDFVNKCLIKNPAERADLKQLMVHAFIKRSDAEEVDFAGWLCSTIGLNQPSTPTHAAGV

[13] = molecular target: Dual specificity mitogen-activated protein kinase kinase 1 (Homo sapiens) (UniProt Q02750); conditions: at 1 µM
[14] = molecular target: Misshapen-like kinase 1 (Homo sapiens) (UniProt Q8N4C8); conditions: at 0.1 µM
Chain of Misshapen-like kinase 1 (Homo sapiens) (Q8N4C8 whole entry, looked up): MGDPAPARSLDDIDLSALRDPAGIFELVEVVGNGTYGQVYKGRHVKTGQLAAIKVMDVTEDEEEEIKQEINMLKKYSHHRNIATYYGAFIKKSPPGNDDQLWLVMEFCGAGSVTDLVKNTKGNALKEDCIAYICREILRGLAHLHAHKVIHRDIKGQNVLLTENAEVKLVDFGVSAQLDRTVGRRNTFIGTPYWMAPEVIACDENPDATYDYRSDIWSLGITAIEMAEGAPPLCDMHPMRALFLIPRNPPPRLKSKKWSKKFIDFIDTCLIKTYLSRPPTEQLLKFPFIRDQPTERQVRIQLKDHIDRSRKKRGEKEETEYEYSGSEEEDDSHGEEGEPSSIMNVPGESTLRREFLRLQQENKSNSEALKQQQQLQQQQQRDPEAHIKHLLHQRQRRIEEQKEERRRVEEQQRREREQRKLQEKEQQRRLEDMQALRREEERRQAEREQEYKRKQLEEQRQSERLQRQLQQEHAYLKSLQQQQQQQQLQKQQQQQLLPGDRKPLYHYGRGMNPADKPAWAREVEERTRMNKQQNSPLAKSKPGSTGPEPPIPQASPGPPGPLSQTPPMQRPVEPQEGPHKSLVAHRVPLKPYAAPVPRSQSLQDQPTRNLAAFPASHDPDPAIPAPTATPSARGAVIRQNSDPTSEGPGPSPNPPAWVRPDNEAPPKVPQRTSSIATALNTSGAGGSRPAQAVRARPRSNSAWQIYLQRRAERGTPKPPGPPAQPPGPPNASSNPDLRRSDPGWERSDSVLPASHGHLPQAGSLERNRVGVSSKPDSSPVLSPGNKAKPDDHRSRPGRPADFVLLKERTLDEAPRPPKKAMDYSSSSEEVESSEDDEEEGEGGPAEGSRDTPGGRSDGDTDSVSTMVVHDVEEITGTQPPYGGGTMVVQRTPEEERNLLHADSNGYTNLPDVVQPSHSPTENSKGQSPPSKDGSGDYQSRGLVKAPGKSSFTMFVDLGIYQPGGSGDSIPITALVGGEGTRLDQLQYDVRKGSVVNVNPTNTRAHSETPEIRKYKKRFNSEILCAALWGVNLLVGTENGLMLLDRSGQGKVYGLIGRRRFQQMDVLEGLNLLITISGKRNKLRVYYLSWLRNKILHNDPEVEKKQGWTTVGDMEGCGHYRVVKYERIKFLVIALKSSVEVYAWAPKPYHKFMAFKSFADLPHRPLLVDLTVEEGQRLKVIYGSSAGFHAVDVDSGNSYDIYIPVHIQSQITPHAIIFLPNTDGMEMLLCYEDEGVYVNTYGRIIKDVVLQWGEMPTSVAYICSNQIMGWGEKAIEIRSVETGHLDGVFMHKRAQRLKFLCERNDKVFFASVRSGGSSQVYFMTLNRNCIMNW

[15] = molecular target: Misshapen-like kinase 1 (Homo sapiens) (UniProt Q8N4C8); conditions: at 1 µM
[16] = molecular target: T4, Serine/threonine-protein kinase 4 (Homo sapiens) (UniProt Q13043); conditions: at 0.1 µM
T4 sequence (whole entry): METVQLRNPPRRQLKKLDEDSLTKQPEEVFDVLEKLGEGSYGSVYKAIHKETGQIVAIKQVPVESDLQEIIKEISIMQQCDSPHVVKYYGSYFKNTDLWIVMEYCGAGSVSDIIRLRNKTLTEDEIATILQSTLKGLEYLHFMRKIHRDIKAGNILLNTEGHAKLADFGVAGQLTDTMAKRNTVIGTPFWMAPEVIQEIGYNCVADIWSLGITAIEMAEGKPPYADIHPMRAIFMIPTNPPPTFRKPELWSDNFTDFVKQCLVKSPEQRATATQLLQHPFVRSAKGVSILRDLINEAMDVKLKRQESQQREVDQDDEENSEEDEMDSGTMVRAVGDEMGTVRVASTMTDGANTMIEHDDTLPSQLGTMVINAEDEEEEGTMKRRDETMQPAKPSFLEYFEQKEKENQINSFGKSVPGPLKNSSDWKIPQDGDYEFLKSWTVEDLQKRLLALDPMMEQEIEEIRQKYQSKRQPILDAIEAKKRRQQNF

[17] = molecular target: T4, Serine/threonine-protein kinase 4 (Homo sapiens); conditions: at 1 µM
[18] = molecular target: T5, Serine/threonine-protein kinase 3 (Homo sapiens) (UniProt Q13188); conditions: at 0.1 µM
T5 sequence (whole entry): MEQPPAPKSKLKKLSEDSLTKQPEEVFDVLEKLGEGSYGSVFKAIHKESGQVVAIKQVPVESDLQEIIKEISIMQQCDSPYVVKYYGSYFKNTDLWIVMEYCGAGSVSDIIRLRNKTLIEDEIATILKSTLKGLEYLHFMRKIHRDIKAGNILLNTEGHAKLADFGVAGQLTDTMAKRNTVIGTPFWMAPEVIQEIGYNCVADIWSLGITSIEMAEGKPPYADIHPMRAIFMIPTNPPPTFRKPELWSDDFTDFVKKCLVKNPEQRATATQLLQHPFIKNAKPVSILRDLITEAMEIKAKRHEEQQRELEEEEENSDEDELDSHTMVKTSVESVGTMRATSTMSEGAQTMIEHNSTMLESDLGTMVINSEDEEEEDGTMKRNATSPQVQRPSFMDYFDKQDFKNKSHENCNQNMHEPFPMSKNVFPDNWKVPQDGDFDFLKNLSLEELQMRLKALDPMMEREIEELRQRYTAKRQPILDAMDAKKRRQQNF

[19] = molecular target: T5, Serine/threonine-protein kinase 3 (Homo sapiens); conditions: at 1 µM
[20] = molecular target: Serine/threonine-protein kinase 26 (Homo sapiens) (UniProt Q9P289); conditions: at 0.1 µM
Chain of Serine/threonine-protein kinase 26 (Homo sapiens) (Q9P289 2-416 limits assumed): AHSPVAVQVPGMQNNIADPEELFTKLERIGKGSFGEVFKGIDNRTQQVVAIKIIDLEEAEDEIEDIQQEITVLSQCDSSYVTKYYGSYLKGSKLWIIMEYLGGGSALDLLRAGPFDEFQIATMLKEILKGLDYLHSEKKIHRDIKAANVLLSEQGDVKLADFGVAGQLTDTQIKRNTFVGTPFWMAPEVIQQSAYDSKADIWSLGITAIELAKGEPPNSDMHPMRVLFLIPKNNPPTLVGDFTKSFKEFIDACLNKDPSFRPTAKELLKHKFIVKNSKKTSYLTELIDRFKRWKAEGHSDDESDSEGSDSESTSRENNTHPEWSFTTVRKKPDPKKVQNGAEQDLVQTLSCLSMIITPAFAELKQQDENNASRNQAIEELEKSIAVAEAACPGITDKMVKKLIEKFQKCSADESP

SMILES | inhibition [1] | inhibition [2] | inhibition [3] | inhibition [4] | inhibition [5] | inhibition [6] | inhibition [7] | inhibition [8] | inhibition [9] | inhibition [10] | inhibition [11] | inhibition [12] | inhibition [13] | inhibition [14] | inhibition [15] | inhibition [16] | inhibition [17] | inhibition [18] | inhibition [19] | inhibition [20]
Cc1cc(O)cc(C)c1/C=C/c1cncc(-c2nn[nH]n2)c1 | -0.41% | -2.87% | 1.12% | -3.31% | -0.15% | 5.3% | 39.7% | 1.25% | 5.33% | 8.4% | 25.3% | 6.51% | 5.24% | 9.23% | 21.7% | 3.48% | 9.22% | 4.45% | 10.7% | -1.84%
COc1cc(C)c(NC(=O)CN(C)C)cc1Nc1nc(Nc2cccc(F)c2C(N)=O)c2cc[nH]c2n1 | 13.5% | -2.09% | 6.07% | -0.55% | 12.3% | 2.47% | 3.17% | 9.71% | 43.9% | 4.26% | 17.8% | 3.12% | 6.41% | 3.15% | 13.8% | 4.73% | 17.7% | 5.85% | 7.94% | 0.41%
Cc1nn(C)c2cc(N(C)c3ccnc(Nc4cccc(S(N)(=O)=O)c4)n3)ccc12 | 89.8% | 7.86% | 47.5% | 13.3% | 93% | 13.3% | 51.4% | 7.42% | 30.9% | 53.7% | 84.1% | 3.83% | 4.09% | 44.2% | 83.8% | 1.85% | 3.69% | 1.21% | 3.34% | -0.82%
CCn1c(-c2nonc2N)nc2cncc(C(=O)N3CC[C@H](N)C3)c21 | 3.21% | 2.84% | 6.38% | 1.58% | -2.29% | 4.37% | 12% | 0.43% | 2.34% | 5.42% | 5.7% | 6.85% | 6.13% | 7.01% | 6.82% | 3.69% | 4.11% | 4.28% | 4.87% | -0.5%
CCn1c(-c2nonc2N)nc2c(N3CCCC3)nccc21 | 2.53% | -1.12% | 5.43% | 0.17% | -2.42% | -0.24% | 2.42% | 1.22% | 4.2% | 0.97% | 2.78% | -2.28% | -2.11% | 0.71% | 2.4% | -1.49% | -1.2% | -2.05% | 0.3% | 0.47%
COc1ccc(COc2ccc(Cc3cnc(N)nc3N)cc2OC)cc1 | 2.3% | 3.53% | 4.95% | 2.97% | 16.2% | 5.28% | 7.31% | 3.72% | 3.99% | 0.34% | 6.03% | 1.66% | 0.97% | 0.71% | 4.81% | 4.51% | 4.23% | 3.88% | 3.04% | 3.22%
O=C1NC(=O)C(c2ccccc2Cl)=C1Nc1cccc(O)c1 | 11.6% | 2.88% | 7.74% | 1.84% | 7.14% | 8.75% | 49.3% | 1.12% | 2.09% | 3.71% | 6.87% | 1.44% | 1.89% | 3.8% | 5.96% | 7.3% | 27.2% | 7.12% | 22.5% | -0.62%
Fc1cccc(COc2ccc(Nc3ncnc4cc(-c5ccc[nH]5)sc34)cc2Cl)c1 | 7.53% | 0.54% | 13.2% | -2.76% | -2.08% | 2.11% | 11.9% | 0.55% | 4.58% | 5.64% | 13.9% | 3.99% | 3.24% | 6.08% | 12.7% | 0.61% | 2.35% | 1.18% | 3.32% | -0.07%
O=C1NC(=O)C(c2cccc(Cl)c2)=C1Nc1ccc(O)c(Cl)c1 | 11.1% | 1.17% | 6.09% | 1.02% | 13.1% | 6.26% | 46.3% | 4% | 21.3% | 1.83% | 7.19% | 0.81% | 7.65% | 2.81% | 7.79% | 33.6% | 75.2% | 24.3% | 66.8% | 1.93%
CC(=O)Nc1cccc(C#Cc2cncnc2Nc2ccc(OCc3cccc(F)c3)c(Cl)c2)n1 | 2.65% | 3.23% | 1.96% | 3.46% | -5.73% | 4.04% | 14.4% | 2.81% | 2.04% | -0.3% | 8.1% | -0.39% | -1.7% | 0.33% | 10.7% | 4% | 7.41% | 3.99% | 8.13% | 2.55%
COc1ccc(-c2nn3ncccc3c2-c2ccnc(Nc3ccc(Cl)c(C(F)(F)F)c3)n2)cc1 | 6.68% | 4.71% | 2.65% | 0.61% | -3.91% | 4.44% | 10.5% | 0.35% | 0.58% | 3.81% | 14.7% | 2.33% | 1.56% | 3.94% | 10.2% | 1.84% | 5.36% | 2.73% | 6.97% | 0.59%
COc1cc2ncn(-c3cc(OCc4ccccc4Cl)c(C(N)=O)s3)c2cc1OC | 23.5% | 4.78% | 29.9% | 2.35% | 40.5% | 67.3% | 99% | 7% | 30.8% | 13.9% | 56.6% | 2.14% | 2.16% | 10.9% | 51% | 7.11% | 46.2% | 6.18% | 42.4% | 0.45%
CCCN1CCC(Oc2cc(Nc3nc(Nc4cccc(F)c4C(N)=O)c4cc[nH]c4n3)c(OC)cc2Cl)CC1 | 5.9% | 3.16% | 6.47% | 2.93% | -1.8% | -0.06% | 7.28% | 1.26% | 9.17% | -0.01% | 3.64% | 0.84% | 20.6% | 1% | 1.71% | -0.56% | 1.54% | -0.96% | 0.14% | 1.68%
CCn1c(-c2nonc2N)nc2cncc(C(=O)N3CCNCC3)c21 | 2.9% | 3.66% | 4.51% | -0.51% | 1.12% | 10.8% | 8.24% | 1.51% | 2.14% | 3.11% | 4.49% | 5.61% | 4.93% | 5.47% | 6.02% | 3.69% | 5.39% | 8.73% | 8.25% | -0.22%
